Assay results taken from PubChem BioAssay (Tox21).
Inconclusive results are not listed. Entries that show only a call come without a potency. Calls of active or inactive are those of the source. The call rests on the fitted dose curve; in most records, active means well fitted cell-killing curve with a large enough effect in the repeat runs; inconclusive means weak or mixed curves, or effect the other way; inactive means no such curve, though single readings can be large or run the other way.

Experiment: Caspase-3/7 induction in CHO-K1 cells by small molecules, qHTS cell viability counter screen (AID 1346979); further: nearly all actives have a fitted effect of over 35% in size
Conditions: CellTiter-Fluor fluorescence, 17 h; series mostly up to 92.4 µM
Description: National Center for Advancing Translational Sciences [NCATS]
NIH Chemical Genomics Center [NCGC]
U.S. Environmental Protection Agency [EPA]
National Institutes of Environmental Health Sciences [NIEHS]
National Toxicology Program [NTP]
U.S. Food and Drug Administration [FDA]
Apoptosis is a process of programmed cell death and plays a central role in the development of multicellular organisms. It is a highly regulated process and induces cell death by activating caspases, which are the members of cysteine aspartic acid-specific protease (caspase) family. Caspases involved in apoptosis are classified by their mechanism of action as initiator caspases (caspase-2, -8, -9 and -10) and executioner caspases (caspase-3, -6, and -7). Inhibition of apoptosis results in number of cancers, autoimmune diseases, inflammatory diseases and viral infection. To identify small molecule compounds that induce apoptosis, a homogeneous, luminescent Caspase-Glo 3/7 assay was used. Wild type CHO-K1 cells were used to screen Tox21 libraries for identifying caspase-3/7 activity inducers. Also cytotoxicity of the compounds was tested in parallel by measuring the cell viability using CellTiter-Fluor assay system in the same wells.
Tox21 Assay Protocol Summary:
CHO-K1 cells were dispensed at 1,500 per well in 5uL of culture medium into white solid bottom 1536-well plates (Corning Life Sciences, Corning, NY) using a Multidrop Combi (Thermo Scientific, Waltham, MA) dispenser. The assay plates were incubated at 37 C and 5% CO2 for 5hr, and then 23nL of compounds dissolved in DMSO and positive control were transferred using a Pintool station (Wako, San Diego, CA). The assay plates were incubated at 37C and 5% CO2 for 17hr. For cytotoxicity read, after 16hr incubation at 37C, 1uL CellTiter-Fluor reagent (Promega Corporation, Madison, WI) was added to each well of the assay plates using Flying Reagent Dispenser (FRD, Aurora Discovery, San Diego, CA). After 1hr incubation at 37C and 5% CO2, the fluorescence signal was quantified using a ViewLux plate reader (PerkinElmer, Shelton, CT).
Potency means the concentration at half of the fitted maximal effect.

SMILES	Potency
CCC(C)(C)OC	inactive
Oc1cccc(Nc2ccccc2)c1	inactive
N#CCc1ccc(Cl)cc1Cl	inactive
O=C(O)c1cccc(-c2noc(-c3ccccc3F)n2)c1	inactive
Cc1cc(=O)c2c(O)c3c(O)cc(=O)c4c3c3c(cc(O)c1c23)C(C)(C)C=4O	2.59 µM (active)
C=C(C)C(=O)OCCOCCOC(=O)C(=C)C	inactive
COc1cc(C(=O)NCCCCCC(=O)O)cc(OC)c1OC	inactive
CCOC(=O)[C@H](CCc1ccccc1)N[C@@H](C)C(=O)N(CC(=O)O)C1Cc2ccccc2C1	inactive
O=C(/C=C/c1ccccc1)OCCc1ccccc1	inactive
CCC1NC(=O)c2cc(S(N)(=O)=O)c(Cl)cc2N1 (stereo not given)	inactive
Oc1cc2c(cc1O)[C@H]1c3ccc(O)c(O)c3OC[C@@]1(O)C2	27.6 µM (active)
CC(C)(c1ccccc1)c1ccccc1	inactive
CC(C)COCC(CN(Cc1ccccc1)c1ccccc1)N1CCCC1 (stereo not given)	29.8 µM (active)
CCCCCCCC/C=C\CCCCCCCCO	inactive
Cc1cc(C)c(N)cc1C	inactive
CC(C)Nc1cccnc1N1CCN(C(=O)c2cc3cc(NS(C)(=O)=O)ccc3[nH]2)CC1	inactive
N#CCCN(CCO)CCO	inactive
CCC(=O)C1CC(C(C)C)CC=C1C (stereo not given)	inactive
C=C(C)C(=O)OCCCCCCCCCCCCC	inactive
CC(=O)OCC(=O)NCCCOc1cccc(CN2CCCCC2)c1	inactive

SMILES	Potency
CC(=O)OCC[N+](C)(C)C	inactive
CC(C)=CCC/C(C)=C/CC/C(C)=C/CCC(=O)OC/C=C(\C)CCC=C(C)C	inactive
C=CCc1ccccc1OCC(O)CNC(C)C (stereo not given)	inactive
CCOC(=O)/C=C/C(=O)OCC	inactive
CC(=O)[C@H]1[C@H](C#N)C[C@H]2[C@@H]3CC=C4C[C@@H](O)CC[C@]4(C)[C@H]3CC[C@@]21C	inactive
C=C1CCC2CC1C2(C)C (stereo not given)	inactive
CC[N+](CC)(CCNC(=O)C(=O)NCC[N+](CC)(CC)Cc1ccccc1Cl)Cc1ccccc1Cl	inactive
O[C@@H]1CO[C@H]2[C@@H]1OC[C@@H]2O	inactive
COC(=O)[C@H]1[C@H]2C[C@@H]3c4[nH]c5cc(OC)ccc5c4CCN3C[C@H]2C[C@@H](OC(=O)/C=C/c2ccc(O)c(OC)c2)[C@@H]1OC	26.6 µM (active)
C[C@@H](O)[C@H]1C(=O)N2C(C(=O)O)=C([C@H]3CCCO3)S[C@H]12	inactive
CCCCCCCCN	inactive
O=C(O)C[C@H](NC(=O)OCc1ccccc1)C(=O)O	inactive
CS(=O)(=O)c1ccc(-c2cn3ccccc3n2)cc1	inactive
C=C(C)[C@@H]1CCC2=CCC[C@@H](C)[C@]2(C)C1	inactive
CCOC(=O)OC(C)OC(=O)[C@@H]1N2C(=O)[C@@H](NC(=O)[C@H](N)c3ccccc3)[C@H]2SC1(C)C (stereo not given in full)	inactive
Cc1cscn1	inactive
OC(CCN1CCCC1)(c1ccccc1)C1CCCCC1 (stereo not given)	inactive
OC1(c2ccccc2)CCNCC1	inactive
CN1C(=O)OC(C)(C)C1=O	inactive
C=C1c2cccc(O)c2C(O)=C2C(=O)[C@]3(O)C(O)=C(C(N)=O)C(=O)[C@@H](N(C)C)[C@@H]3[C@@H](O)[C@H]12	inactive
